# Source: PubChem BioAssay (The Scripps Research Institute Molecular Screening Center)
# Sampled rows, rich in hits. Any-hit rate of the full collection: about 5.7%.
# hcDAF12 agonist: H. contortus DAF-12 nuclear receptor activators, primary screen, cell-based, luminescence, HEK293, lit1-tk-luc reporter. HEK293 hcDAF-12 lit1-tk-luc reporter; 0% DMSO, 100% Δ7-dafachronic acid. activation, % at 6.8 µM. actives 1.4% (n = 370,000);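 active means activation above the mean of all tested compounds plus 3 SD, cut at about 5.5% in these data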;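 further: 100% = response to 3 µM Δ7-dafachronic acid high control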
# hgDAF12 agonist: H. glycines DAF-12 receptor agonists, primary screen, cell-based, luminescence, HEK293, GAL4 fusion, UAS-luciferase; Nuclear hormone receptor DAF-12 (Heterodera glycines), GAL4 fusion; HEK293 GAL4-hgDAF12 UAS-luciferase reporter, agonist luminescence; normalized to butyrate control; activation, % at 6.8 µM; actives 1.8% (n = 370,000); AID 687014, 2013;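 active means activation above a cutoff set at the mean of all screened compounds plus 3 SD, cut at about 10% in these data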;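 further: 0% = DMSO wells and 100% = sodium butyrate wells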
# ssDAF-12 act: S. stercoralis DAF-12 nuclear receptor activators, primary screen, cell-based, luminescence, HEK293, GRIP1 co-expression, lit1-tk-luc. Nuclear hormone receptor DAF-12 (Strongyloides stercoralis). HEK293 ssDAF-12/GRIP1 lit1-tk-luc reporter; % of 3 µM dafachronic acid response. activation, % at 6.8 µM. actives 1% (n = 370,000);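 active means activation above the mean over all tested compounds plus 3 SD, cut at about 0.9% in these data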;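 further: 0% = DMSO-only wells and 100% = 3 µM delta7-dafachronic acid wells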
# DAX1 inh-1: DAX1 (NR0B1) inhibitors on StAR promoter, primary screen, cell-based, luminescence, SF-1 (NR5A1), full-length DAX-1; inhibition, % at 6.8 µM; HEK293T StAR-luciferase reporter, SF-1/DAX-1 repression relief; actives 1.1% (n = 370,000);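 active means inhibition above the mean over all tested compounds plus 3 SD, cut at about 3.6% in these data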;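 further: 0% = DAX-1 cells with DMSO and 100% = cells lacking DAX-1 with DMSO; higher inhibition means more luminescence from relief of DAX-1 repression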
# DAX1 inh-2: DAX1 (NR0B1) inhibitors, primary screen, cell-based, HEK293, Gal4-DAX1, luciferase luminescence; HEK293 Gal4-DAX1 luciferase reporter; inhibition, % at 6.75 µM; actives 0.99% (n = 340,000);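 active means inhibition above the mean over all tested compounds plus 3 SD, cut at about 4.2% in these data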;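 further: 0% = DAX1-transfected cells with DMSO and 100% = empty-vector control cells with DMSO; inhibition shows as a rise in luminescence from relieved DAX1 repression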
# Target sequence (P51843 207-470 limits assumed): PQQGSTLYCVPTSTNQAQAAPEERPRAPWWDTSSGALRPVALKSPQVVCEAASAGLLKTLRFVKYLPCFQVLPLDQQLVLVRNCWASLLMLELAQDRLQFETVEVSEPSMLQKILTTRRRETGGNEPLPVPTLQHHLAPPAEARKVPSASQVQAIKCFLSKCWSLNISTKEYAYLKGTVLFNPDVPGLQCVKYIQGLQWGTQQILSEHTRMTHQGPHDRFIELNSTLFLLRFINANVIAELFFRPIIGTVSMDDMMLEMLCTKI
# AHR activator: AHR activators, primary screen, cell-based, luminescence, luciferase reporter, human. Aryl hydrocarbon receptor (Homo sapiens), P35869. AHR-responsive luciferase reporter cells. activation, % at 5 µM. actives 2.5% (n = 320,000); in the data active means activation above about 47%;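 further: 0% = vehicle wells and 100% = reference agonist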
# Starred values were filed as active, the others as inactive; · = no result shown.
SMILES,hcDAF12 agonist,hgDAF12 agonist,ssDAF-12 act,DAX1 inh-1,DAX1 inh-2,AHR activator
Cc1ccc(OCCC(=O)OCC(=O)Nc2ccc(C)c(S(=O)(=O)N3CCOCC3)c2)cc1,0,1,-1,3.7*,0,·
C[C@@H]1CC[C@@]2(O[C@@H](CCO)C[C@@H](O)[C@@H]2O)O1,1,0,-1,1,-1,-4
CCCCc1c(-c2ccc(F)cc2)ncn1CCc1ccccc1OC,-2,-2,-1,0,·,·
COc1cc(/C=C(/C(=O)c2cccs2)c2nc3ccccc3[nH]2)ccc1O,2,11*,-1,-3,-2,57*
COC(=O)c1ccc(NC(=O)Nc2ccccc2F)cc1,5,12*,0,3,0,4
Nn1c(COc2cccc(Cl)c2)nc2ccccc2c1=O,2,2,-1,0,1,58*
COc1cccc(NC(=S)N2CCN(c3ccc([N+](=O)[O-])cc3)CC2)c1,0,2,1.1*,0,-1,-3
CC1CC(=S)Nc2ccccc2N1C(=O)Nc1ccccc1 (configuration not stated),0,-1,-2,0,5.2*,-2
COc1ccc(-c2coc3c(C(=O)NCc4ccc(F)c(F)c4)cccc23)c(C)c1,-4,-3,-2,-5,·,·
N#Cc1c(NC(=O)c2ccc(Cn3cc(Br)cn3)o2)sc2c1CCCCC2,0,2,-1,0,0,48*
Cc1csc2ncc(C(=O)NCCC(c3ccccc3)c3ccccc3)c(=O)n12,-2,-2,-1,0,0,2
CC(NCC1COc2ccccc2O1)C(=O)NCc1ccccc1 (configuration not stated),4,1,-1,0,0,9
COCCn1c(-c2ccco2)nc2nc3ccccc3nc21,1,4,-1,0,2,4
O=C(CN1C(=O)C2C3C=CC(C3)C2C1=O)Nc1ccc2nccnc2c1 (configuration not stated),2,3,-1,1,1,0
COc1ccc(S(=O)(=O)Nc2c(C(=O)O)[nH]c3ccccc23)cc1,5,2,0,0,0,15
O=c1c(Cl)c(N2CCN(S(=O)(=O)c3ccccc3)CC2)cnn1-c1ccccc1,0,-2,-1,0,0,-3
C=CCn1c(SCC(=O)c2ccc(F)cc2)nnc1-c1ccc(F)cc1,-3,3,-1,0,·,·
O=C(N/N=C\C=C\c1ccc2c(c1)OCO2)c1cccnc1,1,2,-2,-1,0,68*
Cc1nn(-c2ccc(Cl)cc2)c2sc(C(=O)c3c(N)n(C)c(=O)n(C)c3=O)cc12,5,2,1,0,1,47*
Nc1c(C(=O)c2ccc(Br)s2)oc2ccccc12,3,4,0,0,0,68*
COCCNC(=O)c1ccc2c3n(nc2c1)-c1ccccc1CO3,6.4*,12*,0,2,2,-8
CCCn1cccc(C(=O)Nc2ccc(OC)cc2)c1=O,0,-1,-1,0,-1,75*
O=C(Nc1ccccc1)c1ccc(S(=O)(=O)Nc2cccc(O)c2)cc1,-4,-4,-1,-2,-2,4
Cc1ccccc1N1CC(C(=O)N2CC(C)CC(C)C2)CC1=O (configuration not stated),0,1,-1,-2,1,5
Brc1ccc(-c2csc(-c3c[nH]c4ccccc34)n2)cc1,4,7,0,1,2,78*
SMILES,hcDAF12 agonist,hgDAF12 agonist,ssDAF-12 act,DAX1 inh-1,DAX1 inh-2,AHR activator
Cc1ccc(NC(=O)c2cc([N+](=O)[O-])ccc2N2CCOCC2)cc1S(=O)(=O)N1CCOCC1,-1,0,-1,-1,1,-1
Cc1ccnc(Nc2nc(-c3sc(C)nc3C)cs2)c1,-4,-4,-3,-2,-6,3
C[C@H](NC(=O)c1nc[nH]c1C(=O)NCCCCCN)C(=O)OC(C)(C)C,-2,-1,-1,-1,1,2
COc1cc(CN2CCC(Cc3ccccc3)CC2)cc([N+](=O)[O-])c1O,0,0,-1,0,0,1
COc1ccc(C2=NS(=O)(=O)N(C)C(C(=O)Nc3ccc4c(c3)OCO4)=C2)cc1,-1,0,-2,-1,0,35
COc1cccc(CNc2nccs2)c1O,2,2,0,1,-1,0
O=c1cccc2c1c1cc[nH]c3ccc(=O)n2c31,-4,1,-2,-1,0,-1
CC(=NCc1cccnc1)C1=C(O)c2ccccc2C1=O,-1,-2,-1,0,0,74*
CCn1c(=O)cc(OCC(=O)N2CCN(c3ccc(F)cc3)CC2)c2ccccc21,-1,1,-1,0,2,54*
O=C(NNC(=O)c1cccs1)c1cccc(F)c1,2,-2,1.3*,1,-1,-1
O=C(Cc1ccccc1[N+](=O)[O-])N1CCOCC1,0,1,-1,0,1,2
Cc1cccc(NC(=O)CCc2c(C)nn(-c3ccc(N4CCCCC4)nn3)c2C)c1,0,4,-1,3.8*,0,3
O=[N+]([O-])c1ccc(-c2nc(C(Cl)Cl)c3ccccc3n2)cc1,0,2,0,0,-2,75*
CCOc1ccc(N(CC(=O)NC2CCCCC2)S(=O)(=O)c2c(C)noc2C)cc1,0,2,-2,-1,-2,1
O=C(/C=C/c1ccccc1)Nc1cc(S(=O)(=O)N2CCOCC2)ccc1N1CCCC1,-2,0,-1,0,-1,-1
O=C(NC1CCCCC1)N(Cc1cc2cc3c(cc2[nH]c1=O)OCCO3)C1CCCCC1,-2,-3,-1,-1,4.8*,-7
O=C(N/N=C/c1cc([N+](=O)[O-])ccc1O)c1ccc2c(c1)OCCO2,-1,1,-2,0,-1,3
Cn1c(=O)[nH]c(=O)c2[nH]c(CO)nc21,-1,3,-1,0,0,·
COC(=O)c1ccc(NC(=O)Nc2ccccc2C)cc1,-2,12*,-2,0,-1,-2
Cc1cc(=O)n2c3ccccc3n(CC(O)CN3CCN(CCO)CC3)c2c1C#N (configuration not stated),-1,0,-2,-1,2,0
Nc1nc2ccccc2cc1-c1cccs1,1,7,0,1,5.4*,7
